According to PubChem BioAssay (NCATS):
Results filed as inconclusive are left out. The source made the active and inactive calls.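 Rule for the calls: active = compounds whose dose-response curve shows a full or clear partial loss of cell viability, called from curve shape rather than a numeric limit; inconclusive = weak partial curves or an effect only at the top dose; inactive = no dose-dependent loss of viability.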

Test: Cell Viability - Hek293 (AID 427);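 note: cells exposed to compound for 40 hours at 37 °C before reading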
Settings: qHTS
Outline: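 qHTS, human embryonic kidney (adenovirus-transformed) cells; 40 hr cpd, 37 °C; CellTiter-Glo ATP luminescence. Norm: DMSO = 0, 100 uM tamoxifen = 100% inhibition. Hill-fit AC50.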
Potency is the fitted concentration of half-maximal effect.

SMILES	Potency
Nc1cc([N+](=O)[O-])ccc1C(=O)O	> 92 µM (inactive)
C=CCCCCCCC=C	> 92 µM (inactive)
CC(C)CCOC(=O)/C=C/c1ccccc1	> 92 µM (inactive)
ClCCl	> 92 µM (inactive)
CO[Si](CCCNCCC[Si](OC)(OC)OC)(OC)OC	> 92 µM (inactive)
Cc1ccc(N(C)C)cc1	> 92 µM (inactive)
COC(=O)CCCC(=O)OC	> 92 µM (inactive)
CCCCN(CCO)CCCC	> 92 µM (inactive)
CCOC(=O)C(C)C(C)=O (centres undefined)	> 92 µM (inactive)
C[C@@H]1CC2(OC3C[C@@]4(C)C5=CC[C@H]6C(C)(C)C(O[C@@H]7OC[C@@H](O)[C@H](O)[C@H]7O)CC[C@@]67C[C@@]57CC[C@]4(C)C31)OC(O)C1(C)OC21 (some centres undefined)	> 92 µM (inactive)
CC(C)(C)OC=O	> 92 µM (inactive)
Cc1ccccc1C#N	> 92 µM (inactive)
C=Cc1ccccc1C=C	> 92 µM (inactive)
CC(C)=CCC/C(C)=C/C=O	> 92 µM (inactive)
